In ChEMBL document CHEMBL1961873, “Compounds: GSK PKIS; Assays: Nanosyn kinase panel” (2012) one finds inhibition data, which are given here for one compound.

The target of assay [1] is Sphingosine kinase 1 (Homo sapiens) (UniProt Q9NYA1). The note with it: at 1 µM.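 Further: mean SPHK1 inhibition value reported from the GSK PKIS kinase panel screen.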
In assay [2] the target is T1, Sphingosine kinase 2 (Homo sapiens) (UniProt Q9NRA0).
T1 sequence (whole entry): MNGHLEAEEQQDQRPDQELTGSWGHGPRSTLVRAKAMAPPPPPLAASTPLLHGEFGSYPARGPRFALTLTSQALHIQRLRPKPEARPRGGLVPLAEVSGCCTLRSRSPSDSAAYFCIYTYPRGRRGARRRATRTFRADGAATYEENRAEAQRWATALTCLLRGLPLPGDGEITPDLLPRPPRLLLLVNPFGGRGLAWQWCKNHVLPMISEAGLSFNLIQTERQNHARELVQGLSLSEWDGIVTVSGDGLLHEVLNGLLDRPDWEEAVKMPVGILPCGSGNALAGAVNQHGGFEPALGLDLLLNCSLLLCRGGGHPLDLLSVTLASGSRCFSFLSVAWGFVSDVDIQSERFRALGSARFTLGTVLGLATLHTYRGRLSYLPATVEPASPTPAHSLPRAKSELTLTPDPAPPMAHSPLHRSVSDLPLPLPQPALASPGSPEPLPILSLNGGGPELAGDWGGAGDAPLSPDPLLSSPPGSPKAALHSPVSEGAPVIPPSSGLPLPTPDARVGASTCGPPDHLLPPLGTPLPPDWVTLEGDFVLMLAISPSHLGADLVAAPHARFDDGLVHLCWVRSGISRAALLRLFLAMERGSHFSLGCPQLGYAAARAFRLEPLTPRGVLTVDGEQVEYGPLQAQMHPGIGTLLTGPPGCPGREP
The note with it: at 0.1 µM.

For assay [3], the target named is T1, Sphingosine kinase 2 (Homo sapiens). As to conditions: at 1 µM.
Assay [4] has as its target Casein kinase II subunit alpha (Homo sapiens) (UniProt P68400). As to conditions: at 0.1 µM.
For assay [5] the target is unchanged. The note with it: at 1 µM.
Assay [6] deals with T2, Inhibitor of nuclear factor kappa-B kinase subunit alpha (Homo sapiens) (UniProt O15111).
T2 sequence (whole entry): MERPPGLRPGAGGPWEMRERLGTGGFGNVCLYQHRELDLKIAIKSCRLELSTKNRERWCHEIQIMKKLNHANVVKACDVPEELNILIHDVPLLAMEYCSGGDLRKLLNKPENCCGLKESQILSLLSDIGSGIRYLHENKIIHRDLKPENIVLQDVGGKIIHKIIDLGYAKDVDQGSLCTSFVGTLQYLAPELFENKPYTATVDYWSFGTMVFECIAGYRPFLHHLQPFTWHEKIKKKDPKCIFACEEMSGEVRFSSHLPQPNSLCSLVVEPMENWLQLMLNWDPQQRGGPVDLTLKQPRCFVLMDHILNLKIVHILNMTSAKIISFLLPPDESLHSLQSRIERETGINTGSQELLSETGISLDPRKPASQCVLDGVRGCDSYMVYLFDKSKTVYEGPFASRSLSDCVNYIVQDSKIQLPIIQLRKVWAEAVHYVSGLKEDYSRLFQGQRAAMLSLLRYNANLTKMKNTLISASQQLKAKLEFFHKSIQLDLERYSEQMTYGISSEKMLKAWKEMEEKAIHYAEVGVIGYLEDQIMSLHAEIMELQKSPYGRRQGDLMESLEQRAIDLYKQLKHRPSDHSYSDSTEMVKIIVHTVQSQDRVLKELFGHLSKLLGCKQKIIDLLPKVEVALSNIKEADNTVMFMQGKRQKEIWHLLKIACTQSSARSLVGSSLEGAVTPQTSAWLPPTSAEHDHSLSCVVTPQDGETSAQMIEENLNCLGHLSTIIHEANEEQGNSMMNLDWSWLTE
As to conditions: at 0.1 µM.

Assay [7] concerns the target T2, Inhibitor of nuclear factor kappa-B kinase subunit alpha (Homo sapiens). As to conditions: at 1 µM.
The target in assay [8] is T3, Inhibitor of nuclear factor kappa-B kinase subunit beta (Homo sapiens) (UniProt O14920).
T3 sequence (whole entry): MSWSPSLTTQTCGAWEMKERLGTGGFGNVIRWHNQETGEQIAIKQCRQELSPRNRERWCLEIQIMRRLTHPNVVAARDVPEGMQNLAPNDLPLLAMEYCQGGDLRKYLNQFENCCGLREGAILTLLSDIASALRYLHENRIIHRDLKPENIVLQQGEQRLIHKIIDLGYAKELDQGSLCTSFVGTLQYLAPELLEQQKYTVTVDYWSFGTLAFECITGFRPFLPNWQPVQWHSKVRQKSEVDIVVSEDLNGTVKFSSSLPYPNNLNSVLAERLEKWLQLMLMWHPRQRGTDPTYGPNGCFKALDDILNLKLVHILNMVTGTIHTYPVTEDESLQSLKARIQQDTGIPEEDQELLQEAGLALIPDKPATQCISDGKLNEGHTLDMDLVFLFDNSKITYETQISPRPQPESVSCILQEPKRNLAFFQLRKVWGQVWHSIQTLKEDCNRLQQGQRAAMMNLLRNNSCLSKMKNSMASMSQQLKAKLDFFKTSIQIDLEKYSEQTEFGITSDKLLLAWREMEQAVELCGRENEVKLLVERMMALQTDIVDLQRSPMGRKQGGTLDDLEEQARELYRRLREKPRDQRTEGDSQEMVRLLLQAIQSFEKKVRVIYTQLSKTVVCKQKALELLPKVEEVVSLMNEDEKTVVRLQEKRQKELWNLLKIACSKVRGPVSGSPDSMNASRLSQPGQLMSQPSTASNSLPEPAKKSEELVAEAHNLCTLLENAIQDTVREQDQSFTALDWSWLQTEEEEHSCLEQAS
As to conditions: at 0.1 µM.

Assay [9] has as its target T3, Inhibitor of nuclear factor kappa-B kinase subunit beta (Homo sapiens). The note with it: at 1 µM.
Assay [10] concerns the target T4, Inhibitor of nuclear factor kappa-B kinase subunit epsilon (Homo sapiens) (UniProt Q14164).
T4 sequence (whole entry): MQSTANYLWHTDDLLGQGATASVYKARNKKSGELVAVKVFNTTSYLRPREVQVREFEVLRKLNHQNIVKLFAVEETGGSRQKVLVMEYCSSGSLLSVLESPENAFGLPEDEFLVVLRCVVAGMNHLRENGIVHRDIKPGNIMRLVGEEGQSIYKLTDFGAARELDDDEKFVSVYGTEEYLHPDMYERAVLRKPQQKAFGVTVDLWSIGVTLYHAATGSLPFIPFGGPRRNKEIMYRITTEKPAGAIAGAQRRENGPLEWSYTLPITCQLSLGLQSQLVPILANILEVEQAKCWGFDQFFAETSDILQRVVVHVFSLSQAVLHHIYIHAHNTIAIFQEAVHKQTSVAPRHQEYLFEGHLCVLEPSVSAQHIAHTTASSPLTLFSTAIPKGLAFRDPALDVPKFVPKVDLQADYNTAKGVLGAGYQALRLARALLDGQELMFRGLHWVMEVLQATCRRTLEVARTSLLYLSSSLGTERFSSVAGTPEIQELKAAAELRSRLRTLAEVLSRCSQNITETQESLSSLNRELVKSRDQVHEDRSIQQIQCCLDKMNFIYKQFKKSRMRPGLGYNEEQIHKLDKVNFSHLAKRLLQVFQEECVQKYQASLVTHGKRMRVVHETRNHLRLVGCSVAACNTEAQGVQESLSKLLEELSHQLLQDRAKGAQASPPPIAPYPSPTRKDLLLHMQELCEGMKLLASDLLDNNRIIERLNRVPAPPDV
The note with it: at 0.1 µM.

The target in assay [11] is T4, Inhibitor of nuclear factor kappa-B kinase subunit epsilon (Homo sapiens). The note with it: at 1 µM.
For assay [12], the target named is T5, Serine/threonine-protein kinase Nek1 (Homo sapiens) (UniProt Q96PY6).
T5 sequence (whole entry): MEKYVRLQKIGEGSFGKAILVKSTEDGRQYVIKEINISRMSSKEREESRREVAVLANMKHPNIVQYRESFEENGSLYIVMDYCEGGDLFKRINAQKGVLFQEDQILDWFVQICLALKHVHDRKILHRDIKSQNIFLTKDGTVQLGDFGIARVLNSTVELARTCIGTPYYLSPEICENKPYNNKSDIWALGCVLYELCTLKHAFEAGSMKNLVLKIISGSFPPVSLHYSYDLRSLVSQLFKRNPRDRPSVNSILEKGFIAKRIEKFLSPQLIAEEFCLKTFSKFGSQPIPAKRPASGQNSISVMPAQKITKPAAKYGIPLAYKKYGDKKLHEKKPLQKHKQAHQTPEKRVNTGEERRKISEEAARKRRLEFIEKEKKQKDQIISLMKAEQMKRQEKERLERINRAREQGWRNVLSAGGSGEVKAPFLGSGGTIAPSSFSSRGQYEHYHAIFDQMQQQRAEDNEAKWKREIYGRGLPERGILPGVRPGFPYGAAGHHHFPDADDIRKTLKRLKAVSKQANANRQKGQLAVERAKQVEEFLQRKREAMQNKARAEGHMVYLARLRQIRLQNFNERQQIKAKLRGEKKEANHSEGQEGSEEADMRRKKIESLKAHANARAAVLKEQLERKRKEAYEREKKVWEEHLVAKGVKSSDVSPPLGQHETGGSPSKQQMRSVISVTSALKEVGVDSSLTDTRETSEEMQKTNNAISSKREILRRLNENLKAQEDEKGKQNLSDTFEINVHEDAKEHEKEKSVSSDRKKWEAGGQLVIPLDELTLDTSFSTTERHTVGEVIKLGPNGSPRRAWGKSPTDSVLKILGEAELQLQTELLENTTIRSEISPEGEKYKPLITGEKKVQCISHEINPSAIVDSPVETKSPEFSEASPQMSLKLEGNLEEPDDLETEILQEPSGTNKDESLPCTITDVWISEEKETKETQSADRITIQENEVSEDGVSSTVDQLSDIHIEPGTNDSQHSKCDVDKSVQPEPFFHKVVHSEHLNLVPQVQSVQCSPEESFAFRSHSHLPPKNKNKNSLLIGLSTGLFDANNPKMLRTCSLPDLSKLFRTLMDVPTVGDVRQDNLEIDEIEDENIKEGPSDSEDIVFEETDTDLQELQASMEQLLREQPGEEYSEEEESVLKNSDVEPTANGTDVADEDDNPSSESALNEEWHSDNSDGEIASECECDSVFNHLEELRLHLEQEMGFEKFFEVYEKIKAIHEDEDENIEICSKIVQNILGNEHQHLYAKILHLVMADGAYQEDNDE
The note with it: at 0.1 µM.

Assay [13] deals with T5, Serine/threonine-protein kinase Nek1 (Homo sapiens). As to conditions: at 1 µM.
The target in assay [14] is T6, Serine/threonine-protein kinase Nek2 (Homo sapiens) (UniProt P51955).
T6 sequence (whole entry): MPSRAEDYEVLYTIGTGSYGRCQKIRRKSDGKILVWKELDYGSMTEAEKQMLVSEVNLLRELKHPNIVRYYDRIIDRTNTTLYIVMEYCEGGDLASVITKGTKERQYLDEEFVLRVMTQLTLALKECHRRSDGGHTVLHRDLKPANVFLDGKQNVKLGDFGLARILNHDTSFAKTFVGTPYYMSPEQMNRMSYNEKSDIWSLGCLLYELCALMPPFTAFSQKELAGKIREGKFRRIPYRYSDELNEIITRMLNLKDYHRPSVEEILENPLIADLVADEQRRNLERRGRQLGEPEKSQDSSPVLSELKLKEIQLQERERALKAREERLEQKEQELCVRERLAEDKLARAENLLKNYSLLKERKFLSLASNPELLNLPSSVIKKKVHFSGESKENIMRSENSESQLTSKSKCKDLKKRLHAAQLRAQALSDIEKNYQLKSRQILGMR
As to conditions: at 0.1 µM.

The target in assay [15] is T6, Serine/threonine-protein kinase Nek2 (Homo sapiens). The note with it: at 1 µM.
The target in assay [16] is Serine/threonine-protein kinase Nek6 (Homo sapiens) (UniProt Q9HC98). The note with it: at 0.1 µM.
Sequence of Serine/threonine-protein kinase Nek6 (Homo sapiens) (Q9HC98 whole entry): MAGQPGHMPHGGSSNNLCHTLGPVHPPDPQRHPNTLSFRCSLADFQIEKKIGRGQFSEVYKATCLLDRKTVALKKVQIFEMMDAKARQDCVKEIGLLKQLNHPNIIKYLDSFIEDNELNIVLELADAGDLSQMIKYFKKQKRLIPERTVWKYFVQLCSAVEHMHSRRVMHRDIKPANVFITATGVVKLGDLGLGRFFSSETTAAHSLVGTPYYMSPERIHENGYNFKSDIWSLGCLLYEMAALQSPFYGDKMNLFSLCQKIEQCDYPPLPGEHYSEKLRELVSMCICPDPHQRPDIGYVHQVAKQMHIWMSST
Assay [17] has the same target. The note with it: at 1 µM.
Assay [18] deals with Serine/threonine-protein kinase Nek7 (Homo sapiens) (UniProt Q8TDX7). As to conditions: at 0.1 µM.
Sequence of Serine/threonine-protein kinase Nek7 (Homo sapiens) (Q8TDX7 whole entry, looked up): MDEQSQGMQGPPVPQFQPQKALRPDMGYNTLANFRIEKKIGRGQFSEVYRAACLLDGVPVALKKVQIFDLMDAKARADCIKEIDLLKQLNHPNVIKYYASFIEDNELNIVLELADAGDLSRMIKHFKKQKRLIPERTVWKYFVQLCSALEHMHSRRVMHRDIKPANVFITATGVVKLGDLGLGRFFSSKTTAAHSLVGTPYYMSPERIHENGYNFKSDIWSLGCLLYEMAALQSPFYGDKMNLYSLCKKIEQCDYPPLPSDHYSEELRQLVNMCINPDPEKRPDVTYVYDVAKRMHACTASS
Assay [19] has the same target. As to conditions: at 1 µM.
The target of assay [20] is T7, Serine/threonine-protein kinase Nek9 (Homo sapiens) (UniProt Q8TD19).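 Further: reported value is the mean percent inhibition of NEK9.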
T7 sequence (whole entry): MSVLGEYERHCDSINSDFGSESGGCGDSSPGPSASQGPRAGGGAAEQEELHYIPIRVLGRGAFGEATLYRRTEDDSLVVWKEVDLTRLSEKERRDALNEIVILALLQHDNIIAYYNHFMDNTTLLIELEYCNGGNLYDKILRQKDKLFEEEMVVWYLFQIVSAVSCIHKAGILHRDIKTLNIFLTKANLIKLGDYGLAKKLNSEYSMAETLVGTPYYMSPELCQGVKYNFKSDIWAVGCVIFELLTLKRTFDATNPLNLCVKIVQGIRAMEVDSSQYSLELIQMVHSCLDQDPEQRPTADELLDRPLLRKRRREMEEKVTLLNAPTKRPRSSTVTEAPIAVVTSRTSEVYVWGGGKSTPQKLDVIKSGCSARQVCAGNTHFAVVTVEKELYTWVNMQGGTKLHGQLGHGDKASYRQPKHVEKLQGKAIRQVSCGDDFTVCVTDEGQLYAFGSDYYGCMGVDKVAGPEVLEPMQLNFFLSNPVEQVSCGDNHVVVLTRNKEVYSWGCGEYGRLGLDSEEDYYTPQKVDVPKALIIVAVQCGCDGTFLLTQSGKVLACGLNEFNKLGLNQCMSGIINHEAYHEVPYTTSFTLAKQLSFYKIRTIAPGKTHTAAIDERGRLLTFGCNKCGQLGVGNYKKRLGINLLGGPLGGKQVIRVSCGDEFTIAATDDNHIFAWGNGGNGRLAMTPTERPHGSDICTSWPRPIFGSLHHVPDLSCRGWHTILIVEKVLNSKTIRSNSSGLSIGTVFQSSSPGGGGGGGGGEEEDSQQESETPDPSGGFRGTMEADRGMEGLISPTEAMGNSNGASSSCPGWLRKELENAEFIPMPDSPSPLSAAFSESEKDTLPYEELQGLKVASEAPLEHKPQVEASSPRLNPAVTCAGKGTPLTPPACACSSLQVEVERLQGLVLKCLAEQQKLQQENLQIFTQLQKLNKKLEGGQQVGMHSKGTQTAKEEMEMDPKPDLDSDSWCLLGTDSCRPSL
As to conditions: at 0.1 µM.

Sequence of Casein kinase II subunit alpha (Homo sapiens) (P68400 whole entry, looked up): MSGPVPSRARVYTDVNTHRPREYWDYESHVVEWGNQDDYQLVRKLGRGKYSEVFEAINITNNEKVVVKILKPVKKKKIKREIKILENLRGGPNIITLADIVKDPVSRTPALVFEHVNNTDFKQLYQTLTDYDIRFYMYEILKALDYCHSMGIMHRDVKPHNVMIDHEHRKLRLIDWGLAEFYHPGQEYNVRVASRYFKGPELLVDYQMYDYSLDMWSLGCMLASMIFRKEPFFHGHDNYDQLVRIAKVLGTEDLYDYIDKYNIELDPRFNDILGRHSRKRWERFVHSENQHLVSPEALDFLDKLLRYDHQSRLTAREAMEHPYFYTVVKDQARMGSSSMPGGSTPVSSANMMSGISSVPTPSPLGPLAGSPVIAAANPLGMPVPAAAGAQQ
Sequence of Sphingosine kinase 1 (Homo sapiens) (Q9NYA1 whole entry): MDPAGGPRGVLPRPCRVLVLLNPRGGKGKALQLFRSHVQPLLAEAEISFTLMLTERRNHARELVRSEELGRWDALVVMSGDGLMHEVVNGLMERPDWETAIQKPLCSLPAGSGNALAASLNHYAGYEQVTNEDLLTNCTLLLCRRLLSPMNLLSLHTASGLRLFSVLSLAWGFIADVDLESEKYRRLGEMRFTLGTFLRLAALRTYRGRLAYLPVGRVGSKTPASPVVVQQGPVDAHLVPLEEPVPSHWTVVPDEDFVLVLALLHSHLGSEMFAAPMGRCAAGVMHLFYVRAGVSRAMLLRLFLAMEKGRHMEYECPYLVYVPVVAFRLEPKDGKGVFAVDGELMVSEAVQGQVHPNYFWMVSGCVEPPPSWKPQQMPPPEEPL

For the compound `CN(C)CCNC(=O)Nc1ccc(N(C)c2ccnc(Nc3ccc(CS(C)(=O)=O)cc3)n2)cc1`, the inhibition in assay [1] is -1.23%; in assay [2], -0.06%; in assay [3], 2.33%; in [4], 2.94%; in assay [5], 0.31%; in assay [6], 2.05%. The inhibition in [7] is 0.39%; in assay [8], 7.67%; in [9] it was 1.94%; in assay [10], 3.33%; in assay [11], 6.21%; in [12] it was 0.66%. Moreover, the inhibition in assay [13] is 2.81%; in assay [14], 5.18%; in assay [15], -2.7%; in assay [16], 3.4%; in [17], 3.93%; in assay [18], 3.07%. Moreover, the inhibition in [19] came out at 2.78%; in [20] it was 0.16%.

The inhibition is the relative decrease from the control value, in per cent.
